Results reported in PubChem BioAssay AID1053126 (Broad Institute, 2014).
Potency and affinity values are given separately. The source made the active and inactive calls.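 How the source made its calls: active means cell killing with a fitted half-effect concentration at or below twice the top valid dose; inconclusive means flat curve with 30 to 70 percent drop, or poor fit; inactive means the rest.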

Experiment: HEK293T cell cytotoxicity, dose response, cytotoxicity control, ATP luminescence, cherry-pick, set 6 (AID 1053126)
Conditions: HEK293T viability, CellTiter-Glo ATP luminescence, 72 h; series mostly up to 26 µM

Row | SMILES | outcome
1 | O=C1c2ccccc2S(=O)(=O)c2cc(N3CCC(C(=O)N4CCCCC4)CC3)ccc21 | inactive
2 | COc1cccc(N2CCN(C(=O)C3CCCN(S(=O)(=O)c4cnc[nH]4)C3)CC2)c1 (stereo not drawn) | inactive
3 | CCOc1ccccc1N=c1oc2cc(O)ccc2cc1C(=O)NCC1CCCO1 (stereo not drawn) | inactive
4 | CN1CCN(c2nc3ccccn3c(=O)c2/C=C(\C#N)S(=O)(=O)c2ccccc2)CC1 | inactive
5 | CCOC(=O)c1oc2c(CN3CCN(CCO)CC3)c(O)c(CC)cc2c(=O)c1-c1nc2ccccc2s1 | inactive
6 | Cc1noc(C)c1-c1ccc(C(=O)NCCc2ccccc2)c2occc12 | inactive
7 | N#C/C(=C\c1ccc(N2CCOCC2)o1)C(=O)NCCc1ccccc1 | inactive
8 | N=c1oc2cc(O)ccc2cc1C(=O)Nc1nc2ccccc2s1 | inactive
9 | O=C(O)c1ccc(N2N=C(c3ccccc3)CC2c2ccccc2)cc1 (stereo not drawn) | inactive
10 | Cc1cc(OC(=O)c2ccccc2Cl)ccc1N1C(=O)CCC1=O | inactive
11 | Cc1c2c(n3c(nc4ccccc43)c1C#N)N(CCN1CCOCC1)CC2 | inactive
12 | O=C(Nc1ccc(-c2ccco2)cc1)C1CCCN(Cc2ccco2)C1 (stereo not drawn) | inactive
13 | Cc1c(Nc2c3ccccc3nc3ccccc23)c(=O)n(-c2ccccc2)n1C | inactive
14 | CCCN1CCc2c(sc(NC(=O)C3CCN(S(=O)(=O)c4cccs4)CC3)c2C(N)=O)C1 | inactive
15 | CCCCCCc1cc2cc(S(=O)(=O)c3ccc(F)cc3)c(=O)oc2cc1O | inactive
16 | CCOc1ccc2nc(NCCCNS(=O)(=O)c3ccc(C)cc3)c(C#N)cc2c1 | inactive
17 | O=C(O)c1ccc(-c2ccc(/C=C3\NC(=O)N(Cc4ccc(Cl)cc4)C3=O)o2)cc1 | inactive
18 | CCOC(=O)c1cc2c(=O)n3ccccc3nc2n(Cc2ccc(Cl)cc2)c1=N | inactive
19 | CN(C)CCOCCOc1ccc(Cl)c2ccccc12 | inactive

Row | SMILES | outcome
20 | Cc1cccn2c(=O)c3cc(C(=O)NCC4CCCO4)c(=N)n(CC4CCCO4)c3nc12 (stereo not drawn) | inactive
21 | CCC(=O)NCCCNc1nc2c(C)cccc2cc1C#N | inactive
22 | CCc1cccc(OC2OC(CO)C(O)C(O)C2NC(C)=O)c1 (stereo not drawn) | inactive
23 | Cc1nc(CCNC(=O)Cc2ccc(Cl)cc2)cs1 | inactive
24 | COCCN1C=C(C(=O)OC)C(c2ccc(Cl)cc2)C(C(=O)OC)=C1 | inactive
25 | O=C(O)c1ccc(N/N=C/c2ccc(-c3ccccc3Cl)o2)cc1 | inactive
26 | O=C(CCc1c[nH]c2ccccc12)OCC(=O)c1ccccc1 | inactive
27 | C/C(=N\NC(=O)CC#N)c1cc2ccc(O)cc2oc1=O | inactive
28 | CCC(C)n1c(=N)c(C#N)cc2c(=O)n3cccc(C)c3nc21 (stereo not drawn) | inactive
29 | O=C(c1cccc(Cl)c1)N1CCC(=O)N(C(COCc2ccccc2)Cc2ccccc2)CC1 (stereo not drawn) | inactive
30 | CC1=C(C(=O)N2CCN(c3cc(C)ccc3C)CC2)C2(CCCCC2)OC1=O | inactive
31 | Cc1cc(-c2nc3cccnc3s2)ccc1NS(=O)(=O)c1cccs1 | inactive
32 | CCOC(=O)c1cc2c(=O)n3ccccc3nc2n(C(C)C)c1=NC(=O)c1ccco1 | inactive
33 | O=C(O)c1cccc(Nc2nc(-c3cc4ccccc4oc3=O)cs2)c1 | inactive
34 | Cc1ccc2nc3c(cc(S(=O)(=O)c4ccccc4)c(=N)n3Cc3ccco3)c(=O)n2c1 | inactive
35 | O=C(CCCN1C(=O)CSc2ncccc21)N1CCN(Cc2ccccc2)CC1 | inactive
36 | NC(=O)c1c(NC(=O)Cc2ccccc2)sc2c1CCN(Cc1ccccc1)C2 | inactive
37 | CCOc1ccc(S(=O)(=O)Nc2ccc(C(=O)N(CC)CC(=O)NCc3cccs3)cc2)cc1 | inactive
38 | CCn1c(=NC(=O)CSC(C)=O)sc2cc(OC)ccc21 | inactive
